Assay results as given in PubChem BioAssay AID1445 (SRMLSC, 2008).
The whole screen tested about 220,000 compounds, of which about 910 (0.41%) were called active. The sample holds actives, similar compounds and a random draw of the others, so the mix is not that of the screen. Results with a measured potency or affinity are listed apart. A number with no mark means an inactive call.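 How the source made its calls: active means primary inhibition above the hit cutoff, then over 50% inhibition at one or more dose response concentrations (cut at about 23% in these data, passing the limit was not always enough); inconclusive means conflicting primary data, or primary hits not chosen for dose response; inactive means low primary inhibition, or under 50% at every dose.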

Target: Aminopeptidase N (Plasmodium falciparum (isolate 3D7)) (UniProt O96935)
Test: P. falciparum M1AAP inhibitors, biochemical, fluorogenic H-Leu-NHMec substrate, 1536-well (AID 1445);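 further: plate controls were DMSO full reaction for no effect and no enzyme background for full effect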
Conditions: recombinant M1AAP, H-Leu-NHMec fluorogenic kinetic assay; at 30 µM, stronger effect = higher value unless noted

Chain of Aminopeptidase N (Plasmodium falciparum (isolate 3D7)) (O96935 whole entry, looked up): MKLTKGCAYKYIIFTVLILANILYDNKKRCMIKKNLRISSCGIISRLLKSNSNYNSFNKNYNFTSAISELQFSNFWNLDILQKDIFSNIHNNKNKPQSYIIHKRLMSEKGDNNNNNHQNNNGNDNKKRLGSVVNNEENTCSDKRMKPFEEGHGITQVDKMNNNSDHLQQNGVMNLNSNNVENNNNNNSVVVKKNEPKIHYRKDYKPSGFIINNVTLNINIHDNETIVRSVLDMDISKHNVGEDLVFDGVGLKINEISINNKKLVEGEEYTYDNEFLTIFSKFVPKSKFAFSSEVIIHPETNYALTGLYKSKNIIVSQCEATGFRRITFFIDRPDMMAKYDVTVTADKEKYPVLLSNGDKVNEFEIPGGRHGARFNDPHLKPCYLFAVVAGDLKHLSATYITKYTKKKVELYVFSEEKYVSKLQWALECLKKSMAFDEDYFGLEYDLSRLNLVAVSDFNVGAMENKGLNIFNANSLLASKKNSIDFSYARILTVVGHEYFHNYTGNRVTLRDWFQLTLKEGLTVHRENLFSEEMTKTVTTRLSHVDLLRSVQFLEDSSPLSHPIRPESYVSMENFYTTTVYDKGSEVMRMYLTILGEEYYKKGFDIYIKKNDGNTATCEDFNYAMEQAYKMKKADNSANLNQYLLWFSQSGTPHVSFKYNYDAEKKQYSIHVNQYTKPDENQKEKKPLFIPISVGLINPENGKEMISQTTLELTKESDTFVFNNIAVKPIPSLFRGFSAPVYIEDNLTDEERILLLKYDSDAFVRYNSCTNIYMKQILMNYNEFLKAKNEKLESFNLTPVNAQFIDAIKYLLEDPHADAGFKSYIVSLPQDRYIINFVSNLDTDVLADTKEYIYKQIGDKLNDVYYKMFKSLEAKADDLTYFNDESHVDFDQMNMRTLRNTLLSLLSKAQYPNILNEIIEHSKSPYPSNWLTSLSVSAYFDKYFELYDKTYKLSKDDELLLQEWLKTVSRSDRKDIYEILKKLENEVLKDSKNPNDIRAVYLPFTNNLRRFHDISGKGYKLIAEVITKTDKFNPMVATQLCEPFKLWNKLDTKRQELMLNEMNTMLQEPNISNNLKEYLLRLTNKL

Row | SMILES | inhibition
1 | O=C1Nc2ccc(F)cc2C12Nc1ccccc1-c1nnc(SCc3ccccc3Cl)nc1O2 (stereo not drawn) | 14.4%
2 | Cc1ccc(-c2nc(N=Nc3ccc(O)cc3)n[nH]2)cc1 | 15.9%
3 | COc1ccc(Cn2nnc3c(=O)[nH]c(C(=O)NCCc4ccc(F)cc4)nc32)cc1OC | 24.5% (active)
4 | CC12CCC(=O)N1c1ccccc1C(=O)N2c1ccccc1 (stereo not drawn) | 5.47%
5 | O=C(Cc1cccs1)Nc1nnc(-c2ccccc2)s1 | 8.23%
6 | O=C(CSc1nc(O)c(Cc2ccccc2)c(=O)[nH]1)N1CCOCC1 | 0.8%
7 | O=C(COc1ccccc1)NNC(=O)COc1ccc([N+](=O)[O-])cc1 | 0.69%
8 | N=c1c(C(=O)NCc2ccco2)cc2c(=O)n3ccccc3nc2n1Cc1ccccc1 | 11.6%
9 | CC(=O)CC(c1ccc([N+](=O)[O-])cc1)c1c(O)c2ccccc2oc1=O (stereo not drawn) | 0.61%
10 | CN(CC(=O)NC1CCCCC1)S(=O)(=O)c1ccc(Cl)cc1 | -0.77%
11 | O=C1CCC(C(=O)OCc2ccccc2)N1 (stereo not drawn) | 2.24%
12 | Oc1ccccc1CNc1cnc2ccccc2c1 | 9.27%
13 | Cc1nc(SCC(=O)O)c2oc3ccccc3c2n1 | 3.31%
14 | CC(C(=O)NC1=NCCS1)N1C(=O)c2ccccc2C1=O (stereo not drawn) | 22.3%
15 | COc1cccc(C(=O)NN2C(=O)C3C4C=CC(O4)C3C2=O)c1 (stereo not drawn) | 6.4%
16 | COc1cccc(-c2nnc(SCc3cccnc3)o2)c1 | 1.1%
17 | CCOc1cc(/C=C(/C#N)c2ccc(F)cc2)ccc1OCc1ccc(C(=O)O)o1 | 17.8%
18 | Cc1c(NC(=O)CSc2nncc3ccccc23)c(=O)n(-c2ccccc2)n1C | 3.35%
19 | O=C(CSc1nnc(Nc2ccccc2)s1)NCCN1C(=O)CSC1=O | 0.85%
20 | Cc1cccc(NC(=O)CN2C(=O)S/C(=C\c3ccc(-c4cccc(C(=O)O)c4C)o3)C2=O)c1 | 2.36%
21 | Cc1cccc(S(=O)(=O)NNC(=O)c2cc(-c3ccc(F)cc3)nc3ccccc23)c1 | 15.2%
22 | CC(C)CC1=NN2C(=N)/C(=C\c3coc4ccccc4c3=O)C(=O)N=C2S1 | 58%
23 | COC(=O)/C(=C\Nc1cccc(Cl)c1C)c1ncc(C(F)(F)F)cc1Cl | -7.97%
24 | CC1(C)OC(=O)C(=Cc2ccc(-c3ccc(Cl)c(C(=O)O)c3)o2)C(=O)O1 | 8.63%

Row | SMILES | inhibition
25 | CCN1C(=O)S/C(=C/c2c(OCc3ccc(C(=O)O)cc3)ccc3ccccc23)C1=O | 9.62%
26 | COc1ccccc1/C=N/NC(=O)c1cccc(NC(=O)c2ccccc2Cl)c1 | 6.04%
27 | O=C(Nc1ccccc1Cl)c1ccc2c(c1)N(Cc1ccc(F)cc1)C(=O)CS2=O (stereo not drawn) | 3.24%
28 | Cc1ccc(N/C=C2/Sc3ccccc3NC2=O)cc1 | -2.38%
29 | O=c1[nH]c2cc3c(cc2cc1CN(Cc1cccnc1)Cc1nnnn1Cc1ccco1)OCCO3 | 26.5% (active)
30 | O=C(O)C(c1ccccc1)C1(O)CCCC1 (stereo not drawn) | 16.5%
31 | Cc1ccc(S(=O)(=O)c2c(N)n(Cc3ccco3)c3nc4ccccc4nc23)cc1 | 24.7% (active)
32 | O=c1c2ccccc2nc(SCc2cc(F)ccc2F)n1C1CCCC1 | 6.96%
33 | Cc1ccc(C(C(=O)NC(C)(C)C)N(Cc2cccs2)C(=O)c2ccc3c(c2)OCCO3)cc1 (stereo not drawn) | 9.95%
34 | COc1ccccc1N1CCN(c2nc3ccccc3nc2C(C#N)C(=O)OC(C)C)CC1 (stereo not drawn) | 1.03%
35 | CC(C(=O)NC1C(=O)N2C(C(=O)O)=C(CSc3nnnn3C)CSC12)n1cc(Cl)cn1 (stereo not drawn) | 6.59%
36 | CCC(C)(C)n1nnnc1C(c1ccc2ncccc2c1)N1CCCCCC1 (stereo not drawn) | 4.86%
37 | COc1ccc(NS(=O)(=O)c2cccc(Cl)c2)cc1S(=O)(=O)N1CCCCC1 | 1.83%
38 | COc1ccc(NC(=S)N2CCN(C(=O)C3CCCO3)CC2)c(OC)c1 (stereo not drawn) | 1.1%
39 | Cc1cc(C)c(S(=O)(=O)NCC(=O)O)cc1C | -7.15%
40 | CCOC(=O)C(Cc1c[nH]c2ccccc12)NC(=O)c1ccco1 (stereo not drawn) | -3.49%
41 | COc1ccc(NC(=O)C(C)N2C(=O)c3ccccc3C2=O)cc1S(=O)(=O)N1CCOCC1 (stereo not drawn) | 9.37%
42 | Cc1cc(C)n2cc(CSc3ccc(Br)cc3)nc2n1 | -0.36%
43 | O=[N+]([O-])c1cc2oc3c(c2c(C=NCc2ccccc2)c1O)CCCC3 | -0.25%
44 | COC(=O)CSc1ncnc2scc(-c3ccccc3)c12 | 8.48%
45 | CN1C(=O)/C(=C/c2ccccc2OCc2ccc(C(=O)O)cc2)NC1=S | 22.6%
46 | Cc1cccc(NC(=O)N2CCCC2C(=O)Nc2ccccc2)c1 (stereo not drawn) | 13.2%
47 | O=C(CN1CCC(NC(=O)c2ccc(Br)cc2)CC1)NCc1cccs1 | 17.5%
48 | Cc1cc(Cl)c2ccc(Cl)cc2n1 | 0.44%

Row | SMILES | inhibition
49 | Cc1[nH]c2ccccc2c1/C=N/Nc1cccc(C(=O)O)c1 | 11.9%
50 | CCCCc1nc(NCc2ccccc2)c(C#N)c2c1COC(C)(C)C2 | -3.84%
51 | COc1cc(C(=S)N2CCCC2)ccc1OS(=O)(=O)c1ccc(NC(C)=O)cc1 | -0.31%
52 | Cc1ccc(/C=N/NC(=O)C(c2ccncc2)N2CCOCC2)cc1 (stereo not drawn) | 2.18%
53 | CCCc1nnc(NC(=O)NCCN2C(=O)C3C4C=CC(C4)C3C2=O)s1 (stereo not drawn) | 0.7%
54 | CCCc1ccc(-c2cc(NC(=O)CSc3n[nH]c(N)n3)n(-c3ccccc3)n2)cc1 | -9.14%
55 | CCC(C)(C)NC(=O)CN(C(=O)CCC(=O)Nc1cc(C)ccn1)c1ccc2c(c1)OCO2 | 10.3%
56 | COc1ccc(O)c(C(=O)c2cc(C#N)c(=O)n(-c3ccc(Cl)cc3)c2)c1 | 4.39%
57 | O=C(NN1C(=O)c2ccccc2NC1c1ccccn1)c1ccc(Br)cc1 (stereo not drawn) | 8.07%
58 | Cc1nnc(SCC(=O)N2CCN(C(=O)c3ccco3)CC2)n1-c1ccccc1 | -1.57%
59 | COc1ccccc1NS(=O)(=O)c1ccc(Cl)c(NC(=O)CN2C(=O)c3ccccc3C2=O)c1 | 11.8%
60 | CCOc1c(Br)cc(C(N)=O)cc1OC | 2.69%
61 | O=c1c(Cc2ccc(Cl)cc2)c(O)ccn1Cc1ccccc1 | 1.46%
62 | Cc1c(C(=O)NCc2ccccn2)oc2ccc(S(=O)(=O)N3CCOCC3)cc12 | -1.02%
63 | O=S(=O)(Nc1nc2ccccc2nc1Cl)c1ccc2c(c1)OCCO2 | 15.8%
64 | O=P(Cc1cc(Br)cc(Br)c1OCCO)(c1ccccc1)c1ccccc1 | 5.71%
65 | O=C1C2CC=C(Cl)CC2C(=O)N1CCN1CCOCC1 (stereo not drawn) | 2.4%
66 | O=C(CCc1nc2ccccc2[nH]1)Nc1ccccc1F | -0.01%
67 | NC(=O)Cn1nc(C(F)(F)F)c2c1CCCC2 | 10.1%
68 | O=c1c2[nH]c3ccccc3c2ncn1CCN1CCCCC1 | 8.11%
69 | C=CCc1cccc(/C=N/NC(=O)c2ccccc2Br)c1O | -2.15%
70 | COc1ccc(S(=O)(=O)N2CCN(C)CC2)cc1Br | -2.63%
71 | COc1ccccc1N1CCN(S(=O)(=O)CC23CCC(CC2=O)C3(C)C)CC1 (stereo not drawn) | -1.74%
72 | Cc1ccc(S(=O)(=O)C2CS(=O)(=O)CC2O)cc1 (stereo not drawn) | -0.11%

Row | SMILES | inhibition
73 | CC(=O)Cc1nsc(NC(=O)c2ccc(COc3ccc(C)cc3)o2)n1 | 8.72%
74 | O=C(NCc1ccco1)C1CCN(S(=O)(=O)c2cccc3cccnc23)CC1 | 0.35%
75 | Cn1nnnc1Sc1c(Cl)cccc1[N+](=O)[O-] | -3.63%
76 | O=C(N/N=C/c1cc(Br)ccc1O)Nc1ccccc1 | 2.93%
77 | Cc1cc(CN(C)C(=O)CC2C(=O)NCCN2Cc2c(F)cccc2Cl)n[nH]1 (stereo not drawn) | -2.19%
78 | CN1CCN(Cc2c(O)c(Cl)cc3c(-c4ccccc4)cc(=O)oc23)CC1 | 19.7%
79 | COCCn1c(SCC#N)nnc1-c1ccc2c(c1)OCO2 | -1.51%
80 | NS(=O)(=O)c1ccc(CCNC(=O)CSc2nc3ccsc3c(=O)n2CC(=O)O)cc1 | 2.18%
81 | Fc1cccc(Nc2nc(Cl)nc(Cl)n2)c1 | 8.99%
82 | O=C(O)CCc1ccc(-c2ccccc2)n1NC(=O)c1sc2ccccc2c1Cl | 24.7% (active)
83 | CC(/C=C/c1ccccc1)=N\NC(=O)c1cc(C)nc2ccccc12 | 7.74%
84 | COc1cc(/C=C2\SC(=S)N(Nc3ccccc3)C2=O)ccc1O | 13.9%
85 | O=C(c1ccccc1F)N1CCN=C1c1ccccc1 | 6.9%
86 | Nc1nonc1-c1nc2ccccc2n1CC(=O)N/N=C\c1ccc(-c2ccc(Cl)cc2)o1 | -0.3%
87 | COc1ccc(Oc2cc(C)c3cccc(C)c3n2)cc1 | -2.89%
88 | O=C(O)c1cccc2c1C(=O)c1ccccc1C2=O | 15.9%
89 | COc1ccc(C2/C(=C(/O)c3ccccc3)C(=O)C(=O)N2CCO)cc1 (stereo not drawn) | 2.56%
90 | CC(C)CN1C(=O)/C(=C/c2c(N3CCc4ccccc4C3)nc3ccccn3c2=O)SC1=S | 2.88%
91 | O=C(CSc1nnc(CCCN2C(=O)c3cccc4cccc(c34)C2=O)n1-c1ccccc1)NCCCO | 13.2%
92 | O=C(CCc1nc(-c2ccccc2F)no1)NCc1ccco1 | 8.13%
93 | O=C(Nc1ccccc1)Oc1ccccc1N1CCOCC1 | 2.65%
